Laboratory results: PubChem BioAssay (NCATS)
Where “and” joins values, the source holds several entries; their conditions need not be identical. Equal values may be shown once. Inconclusive results are not listed. Calls of active or inactive are those of the source. Unless noted, calls come from the whole dose curve; as a rule, active = well fitted curve in the direction sought with a large enough effect; inconclusive = small, poorly fitted or top-dose-only effect, or another doubt; inactive = no such curve, though single readings can be large; an effect the other way counts as inactive or inconclusive.

Legend:
[1] = Primary qHTS for small molecule stabilizers of the endoplasmic reticulum resident proteome: Secreted ER Calcium Modulated Protein (SERCaMP) assay (AID 1508630)
In short: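 GLuc-SERCaMP-expressing SH-SY5Y cells, pretreated 16 h with compound, are challenged with thapsigargin to empty ER calcium stores; after 4 h, coelenterazine is added directly to the medium and luminescence is imaged.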

[2] = molecular target: Cytochrome P450 2C9 (Homo sapiens) (UniProt P11712); assay: Cytochrome P450 family 2 subfamily C member 9 (CYP2C9) small molecule antagonists: luciferase biochemical (cell-free) qHTS assay (AID 1645842; active = well fitted curve in the direction sought with a large enough effect in the repeat runs; an effect the other way counts as inactive or inconclusive; note: nearly all actives have a fitted effect of over 55% in size; note: potency is the fitted concentration of half-maximal effect)
Cytochrome P450 2C9 (Homo sapiens), sequence (P11712 whole entry, looked up): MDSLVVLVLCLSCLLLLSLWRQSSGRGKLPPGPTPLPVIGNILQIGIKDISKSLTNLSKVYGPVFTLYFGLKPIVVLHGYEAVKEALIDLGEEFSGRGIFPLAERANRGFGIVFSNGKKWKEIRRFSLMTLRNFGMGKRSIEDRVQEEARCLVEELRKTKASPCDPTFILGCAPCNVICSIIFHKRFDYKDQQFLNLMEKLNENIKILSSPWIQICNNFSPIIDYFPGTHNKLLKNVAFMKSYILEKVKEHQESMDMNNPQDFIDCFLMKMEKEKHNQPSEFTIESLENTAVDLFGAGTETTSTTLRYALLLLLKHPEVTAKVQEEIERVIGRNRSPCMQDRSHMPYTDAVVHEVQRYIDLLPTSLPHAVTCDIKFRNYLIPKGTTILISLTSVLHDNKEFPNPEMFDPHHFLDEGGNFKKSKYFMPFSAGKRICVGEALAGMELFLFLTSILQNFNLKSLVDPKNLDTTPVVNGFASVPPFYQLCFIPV
In short: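 Luminescence, after 20 min with luciferin detection reagent, reflected CYP2C9 turnover during a 1 h NADPH-driven reaction at 37C. Enzyme-substrate mix contained 0.4% bovine serum albumin and was preincubated with compound 10 min at room temperature.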

[3] = Cytotoxicity counterscreen for inhibitors of SARS-CoV-2 cell entry (AID 1645845; calls by dose curve; note: nearly all actives have a fitted effect of over 50% in size)
In short: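 HEK293-ACE2 cells (Expi293F stably expressing human ACE2) seeded overnight, then compound for 1 h plus 48 h at 37C. Viability as ATP content by luminescence; normalized to wells with cells and media-only wells.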

[4] = Primary qHTS for inhibitors of nuclear receptor binding SET domain protein 2 (NSD2) in an isogenic RCH-ACV NSD2 p.E1099K mutant (9B) (AID 1645876); note: nearly all actives have a fitted effect of over 70% in size; note: potency is the fitted concentration of half-maximal effect
[5] = Primary qHTS for inhibitors of nuclear receptor binding SET domain protein 2 (NSD2) in an RCH-ACV wild type WT cells (2C) (AID 1645877); note: nearly all actives have a fitted effect of over 70% in size; note: potency is the fitted concentration of half-maximal effect
[6] = molecular target: Cytochrome P450 2D6 (Homo sapiens) (UniProt P10635); assay: Cytochrome P450 family 2 subfamily D member 6 (CYP2D6) small molecule antagonists: luciferase biochemical (cell-free) qHTS assay (AID 1645840; active = well fitted curve in the direction sought with a large enough effect in the repeat runs; an effect the other way counts as inactive or inconclusive; note: nearly all actives have a fitted effect of over 55% in size; note: potency is the fitted concentration of half-maximal effect)
Cytochrome P450 2D6 (Homo sapiens), sequence (P10635 whole entry, looked up): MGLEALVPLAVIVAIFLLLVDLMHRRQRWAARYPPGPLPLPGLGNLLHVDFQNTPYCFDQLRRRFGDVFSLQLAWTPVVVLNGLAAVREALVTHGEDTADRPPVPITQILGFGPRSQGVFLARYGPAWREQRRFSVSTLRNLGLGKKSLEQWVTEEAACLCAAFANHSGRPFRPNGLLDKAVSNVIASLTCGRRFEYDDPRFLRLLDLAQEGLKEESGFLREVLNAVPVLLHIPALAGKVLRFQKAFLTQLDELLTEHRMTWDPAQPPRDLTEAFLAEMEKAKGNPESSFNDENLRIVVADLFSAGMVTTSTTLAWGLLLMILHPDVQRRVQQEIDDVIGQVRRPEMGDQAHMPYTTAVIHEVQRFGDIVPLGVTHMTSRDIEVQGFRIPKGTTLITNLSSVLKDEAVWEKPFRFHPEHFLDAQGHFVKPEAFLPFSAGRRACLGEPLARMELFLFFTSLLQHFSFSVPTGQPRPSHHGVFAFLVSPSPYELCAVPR
In short: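 P450-Glo luminescent screen: recombinant CYP2D6 enzyme–proluciferin substrate mix preincubated with compound 10 min at room temperature, then NADPH regeneration added for 1 h at room temperature. Detection reagent added for 20 min; luciferin light read as relative luminescence units.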

[7] = Primary qHTS to identify inhibitors of SARS-CoV-2 cell entry (AID 1645846; calls by dose curve; note: nearly all actives have a fitted effect of over 45% in size; note: potency is the fitted concentration of half-maximal effect); conditions: activity change, negative = inhibition: at 57.1 µM (top of the series) unless noted
In short: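 Inhibition of spike-mediated entry was scored in human ACE2-transfected Expi293F cells. Particles were MLV-pseudotyped with Wuhan-Hu-1 S carrying a 19-aa C-terminal deletion; signal was luciferase after two days, scaled between spike PP and fusion-protein-free PP.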

[8] = molecular target: Papain (Carica papaya) (UniProt P00784); assay: Primary qHTS assay for inhibitors of the protease papain (AID 1645873);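 note: papain turnover of Z-FR-AMC read as the AMC fluorescence gain over 10 min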
Papain (Carica papaya), sequence (P00784 whole entry, looked up): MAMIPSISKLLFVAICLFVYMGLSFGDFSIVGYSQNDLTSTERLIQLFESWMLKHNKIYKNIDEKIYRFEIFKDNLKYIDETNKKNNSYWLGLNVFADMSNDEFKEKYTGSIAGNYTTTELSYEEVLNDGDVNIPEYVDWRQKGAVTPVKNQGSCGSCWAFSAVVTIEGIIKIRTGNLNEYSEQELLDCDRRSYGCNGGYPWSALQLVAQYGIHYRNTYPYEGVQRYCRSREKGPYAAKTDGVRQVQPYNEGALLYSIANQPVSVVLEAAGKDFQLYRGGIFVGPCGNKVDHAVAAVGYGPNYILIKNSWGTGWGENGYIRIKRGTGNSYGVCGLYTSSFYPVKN

[9] = molecular target: Cytochrome P450 3A4 (Homo sapiens) (UniProt P08684); assay: Cytochrome P450 family 3 subfamily A member 4 (CYP3A4) small molecule antagonists: luciferase qHTS assay (AID 1645841; active = well fitted curve in the direction sought with a large enough effect in the repeat runs; an effect the other way counts as inactive or inconclusive; note: nearly all actives have a fitted effect of over 45% in size)
Cytochrome P450 3A4 (Homo sapiens), sequence (P08684 whole entry, looked up): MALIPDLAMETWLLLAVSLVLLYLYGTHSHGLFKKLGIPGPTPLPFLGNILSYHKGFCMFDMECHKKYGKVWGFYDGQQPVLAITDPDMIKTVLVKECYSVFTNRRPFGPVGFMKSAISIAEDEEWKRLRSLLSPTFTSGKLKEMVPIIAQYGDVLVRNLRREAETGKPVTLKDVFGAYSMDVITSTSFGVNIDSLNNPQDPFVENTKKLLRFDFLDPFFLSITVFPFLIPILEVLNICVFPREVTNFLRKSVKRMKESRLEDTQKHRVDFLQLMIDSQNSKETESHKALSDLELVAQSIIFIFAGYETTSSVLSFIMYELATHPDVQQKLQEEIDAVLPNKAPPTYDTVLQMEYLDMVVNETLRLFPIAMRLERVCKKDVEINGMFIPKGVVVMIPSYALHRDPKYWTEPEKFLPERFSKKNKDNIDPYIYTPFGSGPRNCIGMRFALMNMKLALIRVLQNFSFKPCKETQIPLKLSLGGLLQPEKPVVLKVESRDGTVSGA
In short: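 P450-Glo CYP3A4 enzyme with proluciferin substrate preincubated 10 min with compound at room temperature, then NADPH regeneration 1 h. Luciferin detection reagent added for 20 min; luminescence recorded. Ketoconazole positive control.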

Cc1c(C(=O)Nc2cccc(C(F)(F)F)c2)cc(-c2ccccc2)n1CCCN1CCOCC1
active: Potency [2] 4.77 µM | Potency [4] 20.9 µM | Potency [5] 23.5 µM
inactive: Potency [1] | Potency [3]

CC(Cc1ccc(O)cc1)NCC(O)c1cc(O)cc(O)c1 (stereo not drawn)
inactive: Potency [1] | Potency [2] | Potency [7] | Potency [8]
active: Potency [6] 11 µM

CS(=O)(=O)c1ccc(C(=O)C2C(=O)CCCC2=O)c([N+](=O)[O-])c1
active: Potency [2] 26.4 µM
inactive: Potency [1] | Potency [6] | Potency [4] | Potency [5]

O=[N+]([O-])/N=C1\NCCN1Cc1ccc(Cl)nc1
inactive: Potency [1] | Potency [6] | Potency [2] | Potency [3] | Potency [4] | Potency [5]

CSCC[C@@H](NC(=O)[C@@H](Cc1ccccc1)NC(=O)CNC(=O)CNC(=O)[C@@H](N)Cc1ccc(O)cc1)C(=O)O
inactive: Potency [1] | Potency [6] | Potency [2] | Potency [3] | Potency [4] | Potency [5]

Fc1cc(Br)ccc1CBr
inactive: Potency [1] | Potency [6] | Potency [2] | Potency [4] | Potency [5]

Cc1[nH]nc2ccc(-c3cncc(OC[C@@H](N)Cc4c[nH]c5ccccc45)c3)cc12
-97.4%: activity change, negative = inhibition [7]
inactive: Potency [1]
active: Potency [6] 3.79 µM | Potency [2] 0.674 µM | Potency [4] 145 nM and 235 nM | Potency [5] 81.7 nM and 132 nM

CCCCCCCCCCCCCCCC[N+](C)(C)C
active: Potency [6] 871 nM and 849 nM | Potency [7] 25.1 µM | Potency [4] 0.422 µM | Potency [5] 0.596 µM
inactive: Potency [1] | Potency [2]

O=S(=O)(O)C(F)(F)C(F)(F)C(F)(F)C(F)(F)F
active: Potency [2] 18.9 µM
inactive: Potency [1] | Potency [6] | Potency [4] | Potency [5]

COc1nn(CSP(=S)(OC)OC)c(=O)s1
inactive: Potency [1]
active: Potency [6] 25.9 µM | Potency [2] 5.17 µM | Potency [4] 9.69 µM | Potency [5] 13.7 µM

COC(C)(C)CCCC(C)C/C=C/C(C)=C/C(=O)OC(C)C (stereo not drawn)
inactive: Potency [1] | Potency [6] | Potency [4] | Potency [5]

CC(C)NCC(O)c1ccc([N+](=O)[O-])cc1 (stereo not drawn)
inactive: Potency [1] | Potency [9] | Potency [2] | Potency [4] | Potency [5]
